High-throughput results from PubChem BioAssay.
EPAC1 antagonist – EPAC1 (human) antagonism; AID 720709; Potency, µM (titrated, usually from 115 µM), most hits filed as inhibitors; actives 0.14% (n = 360,000); O95398; EPAC1 GEF assay, Rap1b-BODIPY-GDP exchange fluorescence; note: nearly all actives have a fitted effect of over 50% in size
Target sequence (O95398 whole entry, looked up): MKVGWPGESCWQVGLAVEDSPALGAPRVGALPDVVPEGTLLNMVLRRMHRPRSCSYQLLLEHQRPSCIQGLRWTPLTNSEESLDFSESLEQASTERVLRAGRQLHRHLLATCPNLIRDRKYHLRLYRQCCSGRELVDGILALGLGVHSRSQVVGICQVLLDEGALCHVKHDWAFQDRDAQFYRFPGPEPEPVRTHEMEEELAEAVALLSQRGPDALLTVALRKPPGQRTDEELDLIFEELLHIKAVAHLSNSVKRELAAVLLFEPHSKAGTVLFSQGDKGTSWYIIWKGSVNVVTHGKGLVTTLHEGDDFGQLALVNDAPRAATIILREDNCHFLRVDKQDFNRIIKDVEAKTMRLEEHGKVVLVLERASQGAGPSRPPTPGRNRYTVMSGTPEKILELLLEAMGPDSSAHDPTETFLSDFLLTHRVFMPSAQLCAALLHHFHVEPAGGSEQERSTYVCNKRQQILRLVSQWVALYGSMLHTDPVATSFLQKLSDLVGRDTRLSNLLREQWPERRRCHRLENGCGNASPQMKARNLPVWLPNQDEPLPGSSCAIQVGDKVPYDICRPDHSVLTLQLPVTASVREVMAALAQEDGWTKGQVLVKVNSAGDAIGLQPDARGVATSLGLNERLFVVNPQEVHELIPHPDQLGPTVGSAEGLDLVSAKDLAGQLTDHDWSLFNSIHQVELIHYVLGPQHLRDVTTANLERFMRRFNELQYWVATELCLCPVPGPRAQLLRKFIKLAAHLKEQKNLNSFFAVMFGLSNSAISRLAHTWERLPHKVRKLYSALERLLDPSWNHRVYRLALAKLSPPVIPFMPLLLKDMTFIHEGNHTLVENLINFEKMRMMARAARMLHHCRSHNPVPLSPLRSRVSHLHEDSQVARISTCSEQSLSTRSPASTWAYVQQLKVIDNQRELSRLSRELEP
EPAC2 antag – EPAC2 (human) antagonism; actives 0.18% (n = 360,000); EPAC2 GEF exchange of Rap1B-BODIPY-GDP, fluorescence; Potency, µM (top dose mostly 114 µM), actives largely listed as inhibitors; note: nearly all actives have a fitted effect of over 45% in size
EPAC1 agonist – agonists of human EPAC1. EPAC1 agonist qHTS, biochemical assay; response scale: 100% = response to 6.5 mM cAMP. AID 720707. O95398. actives 0.073% (n = 360,000). Potency, µM (titrated, usually from 154 µM), actives largely listed as activators; note: nearly all actives have a fitted effect of over 60% in size
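Nucleotide exchange by EPAC1 (100 nM) on Rap1B–BODIPY-GDP (250 nM) in the presence of 50 uM GDP is tracked fluorescently at 480/540 nm over 30 min. Signals are normalized to a 6.5 mM cAMP control.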
BRCA1 expr act – BRCA1 expression activation. AID 624202. actives 1.1% (n = 380,000). MCF7-BRCA1-FFLuc reporter, luminescence, 48 h; response scale: scaled: vehicle 0%, 10 µM genistein 100%. Potency, µM (doses to about 46.1 µM), hits mostly activators; note: nearly all actives have a fitted effect of over 80% in size
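Reporter cells (MCF7, BRCA1 promoter-firefly luciferase) received library compounds across a concentration series for 48 h. End-point luminescence was measured and concentration-effect curves derived after normalization.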
USP1 inh – inhibitors of human USP1/UAF1 deubiquitinase. O94782. actives 0.23% (n = 390,000). recombinant USP1/UAF1, Ub-Rhodamine cleavage fluorescence. Potency, µM (top dose mostly 57.1 µM), usual class: inhibitors. AID 743255; note: nearly all actives have a fitted effect of over 60% in size
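USP1/UAF1 complex at 1 nM was preincubated with compound for 15 min at room temperature, then Ub-Rho substrate (150nM final) was added. Fluorescence (480/540 nm) was read kinetically, 6 reads every 60 seconds.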
EPAC2 agonist – EPAC2 (human) agonism | AID 720711 | Q8WZA2 | EPAC2 activation, biochemical qHTS; response scale: 100% = 6.5 mM cAMP response | Potency, µM (doses to about 154 µM), most hits filed as activators | actives 0.079% (n = 360,000); note: nearly all actives have a fitted effect of over 50% in size
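qHTS, titration series. 100 nM EPAC2 / 250 nM Rap1B-BODIPY-GDP / 50 uM GDP; RT; ex 480/em 540 nm, 5-min reads to 30 min. Norm. to 6.5 mM cAMP = activation.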
Numbers stand for hits; i = inactive; ? = inconclusive; nt = no result given. An excerpt weighted towards active compounds, which were near 1.4% of everything screened. Calls come from the whole dose curve; as a rule, active = well fitted curve in the direction sought with a large enough effect; inconclusive = small, poorly fitted or top-dose-only effect, or another doubt; inactive = no such curve, though single readings can be large; an effect the other way counts as inactive or inconclusive.

SMILES	EPAC1 antagonist	EPAC2 antag	EPAC1 agonist	BRCA1 expr act	USP1 inh	EPAC2 agonist
CCOC(=O)c1sc(NC(=O)C2CC2)cc1C	i	i	i	i	i	i
C#CCOCCOCCOCCNc1nc(N2CCN(C(=O)CCCCCCCCCCNC(=O)[C@@H](CCSC)n3cc(CCO)nn3)CC2)nc(N2CCN(C(=O)CCCCCCCCCCNC(=O)[C@H]([C@@H](C)CC)n3cc(CCCCCN)nn3)CC2)n1	45µM	?	?	i	?	?
CCN(CC)c1ccc(NC(=O)c2cccc(C)c2OC)c(C)c1	i	i	i	4.5µM	i	i
CC(C)c1cn(CC[C@@H]2CC[C@@H](NC(=O)C3CCCCC3)[C@@H](CO)O2)nn1	i	i	i	nt	nt	i
Cc1nn(CCOc2ccccc2)c(=O)n1-c1ccccc1	i	i	i	?	i	i
Cc1ccc(Nc2ncnc(-n3cccc3)n2)cc1Cl	i	i	i	6.3µM	i	i
CCOC(=O)c1cc(-c2ccc(OC)cc2)n(CCC(=O)Nc2nc3ccc(OCC)cc3s2)c1C	nt	nt	nt	nt	i	nt
Cc1ccc(Cn2ccc(NC(=O)c3noc4c3CCCC4)n2)cc1	i	i	i	5.62µM	i	i
CC1CCc2nc3sc4c(c3c(N)c2C1)CCCC4 (stereo not given)	?	i	i	?	i	i
CC(=O)C(/C=N/c1cc(-c2ccc(C)cc2)nn1-c1ccccc1)=C(\C)O	i	i	i	4µM	i	i
Clc1ccc(-n2nnnc2SCc2cn3ccccc3n2)cc1	i	i	i	i	i	i
CCCCCN=C(C)c1c(O)c2ccccc2oc1=O	i	i	i	11.2µM	i	i
Cc1cnc2ccc(I)cc2c1/C=C/c1ccc(N(C)C)cc1	nt	nt	nt	i	nt	nt
CCN(CC)S(=O)(=O)c1ccc2c(c1)N(CC(=O)Nc1ccc(NC(C)=O)cc1)C(=O)CO2	i	i	i	i	i	i
CCOc1ccc(/C=C/C(=O)Oc2ccc(OC)cc2)cc1	i	i	i	i	i	i
CCCCCOc1ccc(CSc2ncn[nH]2)cc1	i	i	i	2.8µM	i	i
CC1=Nc2ccccc2/C1=C\c1nc(-c2ccc(C(F)(F)F)cc2)oc1O	i	i	i	i	12.6µM	i
Nc1ccc(NC(=O)NC2CCCCC2)cc1[N+](=O)[O-]	i	i	i	4µM	i	i
COC(=O)c1ccc(COC(=O)CNC(=O)CNC(=O)c2ccc(OC)cc2)cc1	i	i	i	i	i	i
CSC1=NSC2=NC(=O)/C(=C\c3coc4ccccc4c3=O)C(=N)N12	i	i	63µM	i	22µM	?
C(=N\Nc1nc2ccccc2[nH]1)/c1ccc2c(c1)OCO2	i	i	i	13µM	i	i
CN(C)c1ccc(C=c2c3ccccc3n3c2c2ccccc2[n+]3C)cc1	50µM	45µM	i	i	?	?
Cn1c(=NC(=O)CCS(=O)(=O)c2ccccc2)sc2cc(F)ccc21	i	i	i	i	i	i
CCOc1ccc(S(=O)(=O)N2CCOCC2)cc1NC(=O)CN1C(=O)NC(C)(C2CC2)C1=O (stereo not given)	i	i	i	i	i	i
NS(=O)(=O)c1ccc(N2CCOCC2)c(C(=O)NCc2cccs2)c1	i	i	i	i	i	i
SMILES	EPAC1 antagonist	EPAC2 antag	EPAC1 agonist	BRCA1 expr act	USP1 inh	EPAC2 agonist
CC(=O)NC(c1ccc(Cl)cc1Cl)c1ccc2cccnc2c1O (stereo not given)	?	20µM	i	i	i	i
O=C1NC(=S)S/C1=C\C=C\c1ccc([N+](=O)[O-])o1	56µM	50µM	i	i	i	i
Cc1cc2ccccc2cc1C(=O)c1ccccc1	i	8.91µM	i	i	?	i
COc1ccc(CC(=O)OCC(=O)c2ccc[nH]2)cc1	i	i	i	i	i	i
O=C(N/N=C/c1ccc(Br)cc1)c1ccc(Br)o1	i	i	i	7.9µM	i	i
COC(=O)c1ccc2c(c1)C(=O)/C(=C/c1ccc(C)cc1)O2	i	i	i	i	i	i
O=[N+]([O-])c1ccc(N/N=C/c2cccs2)nc1	i	i	i	4µM	i	i
O=C(Nc1ccc2c(c1)OCO2)c1cncc(Br)c1	i	i	i	10µM	i	i
Cc1nnc(NC(=O)c2ccccc2)s1	nt	nt	nt	nt	i	nt
C[C@H](NC(=O)[C@@H]1Cc2ccccc2CN1C(=O)OC(C)(C)C)C(=O)NCc1ccco1	i	i	i	i	i	i
CC(=O)CSc1nc2ccccc2s1	i	i	i	13µM	i	i
Cc1c(N)c(C(C)(C)C)cc(C(C)(C)C)c1[N+](=O)[O-]	i	i	i	i	i	i
COc1ccc(-n2ncc3c2CC(C)(C)CC3NC(=O)CN2CCOC2=O)cc1 (stereo not given)	?	i	i	i	i	i
CN(C(=O)c1cc2sccc2n1C)C1CCCCC1	i	i	i	6.3µM	i	i
O=C(N/N=C/c1ccccn1)NC12CC3CC(CC(C3)C1)C2	i	i	i	4µM	i	i
O=C(c1cccc2ccccc12)N1CCN(S(=O)(=O)c2ccccc2)CC1	nt	nt	nt	i	nt	nt
CC(C)C[C@H]1CN(CCCC[C@H]2CNC(=O)C(=O)N2CCc2ccccc2)C(=O)C(=O)N1CCC1CCCCC1	i	i	i	i	nt	i
O=C1S/C(=C\c2ccc(O)c([N+](=O)[O-])c2)C(=O)N1Cc1cccc([N+](=O)[O-])c1	?	?	i	i	i	i
O=C(Cn1c2c(c(-c3ccccc3Cl)cc1=O)CCC2)NCCCN1CCOCC1	i	i	i	i	i	i
CCOc1ccc(N(CC(=O)Nc2ccc(C)c(C)c2)S(C)(=O)=O)cc1	i	i	i	2µM	i	i
CSc1ccc(CCNC(=O)C2CCCN(S(=O)(=O)N(C)c3ccc(F)cc3)C2)cc1 (stereo not given)	nt	nt	nt	nt	i	nt
COc1ccc(OCCSc2ncccn2)cc1	i	i	i	?	i	i
N#CC1=C2SCN(Cc3ccccc3)CN2C(=O)CC1c1cccs1 (stereo not given)	i	i	i	i	16µM	i
O=S(=O)(Nc1nccs1)c1ccc(NCc2cc(Br)cc(Br)c2O)cc1	?	2.82µM	i	i	i	i
O=C(CCNS(=O)(=O)c1ccc2nsnc2c1)N1CCN(c2ccncc2)CC1	i	i	i	i	i	i
CN(C)c1ccc(C(=O)OCC(=O)Nc2ccc(S(N)(=O)=O)cc2)cc1	50µM	50µM	?	i	?	i
COc1ccccc1CNC(=O)c1ccc2c(c1)CCN2S(=O)(=O)c1ccc(Cl)cc1	nt	nt	nt	nt	i	nt
